Experimental data: PubChem BioAssay (NCATS)
Where “and” joins values, the source holds several entries; their conditions need not be identical. Identical values can stand only once. Records with an inconclusive call do not appear. Calls of active or inactive are those of the source. Unless noted, how the calls were made is not given here.

Key:
[1] = molecular target: Androgen receptor (Homo sapiens) (UniProt P10275); assay: qHTS assay for small molecule agonists of androgen receptor signaling (AID 588515; active means well fitted curve in the direction sought with a large enough effect in the signal ratio, with a control signal flat; the % refers to the signal ratio; further: on the % scale 0 is the no-effect control and ±100 the full control effect); details: AR-UAS-bla HEK293, beta-lactamase ratio, agonist 16 h; stronger effect = higher value
Chain of Androgen receptor (Homo sapiens) (P10275 whole entry, looked up): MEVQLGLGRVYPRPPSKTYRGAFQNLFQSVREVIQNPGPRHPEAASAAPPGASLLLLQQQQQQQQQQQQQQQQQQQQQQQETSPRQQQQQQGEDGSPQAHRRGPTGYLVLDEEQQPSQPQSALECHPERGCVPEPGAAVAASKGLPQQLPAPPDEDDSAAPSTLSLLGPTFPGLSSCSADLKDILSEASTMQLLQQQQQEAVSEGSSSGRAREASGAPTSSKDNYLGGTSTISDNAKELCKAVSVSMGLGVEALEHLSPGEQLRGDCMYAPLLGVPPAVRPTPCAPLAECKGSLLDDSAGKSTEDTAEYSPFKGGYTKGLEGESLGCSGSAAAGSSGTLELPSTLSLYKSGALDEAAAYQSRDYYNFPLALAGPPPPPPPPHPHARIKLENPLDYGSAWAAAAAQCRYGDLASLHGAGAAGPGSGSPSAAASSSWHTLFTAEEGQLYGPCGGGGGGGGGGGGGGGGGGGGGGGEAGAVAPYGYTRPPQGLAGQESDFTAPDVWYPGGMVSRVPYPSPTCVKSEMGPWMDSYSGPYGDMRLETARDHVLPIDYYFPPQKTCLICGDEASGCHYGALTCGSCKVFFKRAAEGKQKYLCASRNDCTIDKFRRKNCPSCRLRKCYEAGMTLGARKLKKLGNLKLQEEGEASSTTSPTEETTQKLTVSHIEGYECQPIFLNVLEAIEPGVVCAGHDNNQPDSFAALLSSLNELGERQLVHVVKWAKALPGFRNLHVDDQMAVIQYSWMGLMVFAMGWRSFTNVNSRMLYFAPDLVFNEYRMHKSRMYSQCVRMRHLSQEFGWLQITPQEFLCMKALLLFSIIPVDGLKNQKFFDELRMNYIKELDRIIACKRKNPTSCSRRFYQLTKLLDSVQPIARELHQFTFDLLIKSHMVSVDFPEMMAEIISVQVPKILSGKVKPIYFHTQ
Outline: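 Stimulation of an AR-responsive β-lactamase reporter in GripTite HEK293 cells was measured after 16 h compound exposure at 37 °C, via CCF4 fluorescence after 2 h RT. EC50 from Hill fits, normalized to R1881 at 30 nM.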

[2] = molecular target: Androgen receptor (Homo sapiens) (UniProt P10275); assay: qHTS assay for small molecule antagonists of androgen receptor signaling (AID 588516; active means well fitted curve in the direction sought with a large enough effect in the signal ratio, with a control signal flat, not every such curve was filed as active; the % refers to the signal ratio; further: on the % scale 0 is the no-effect control and ±100 the full control effect)
Outline: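 Antagonist mode: inhibition of R1881-stimulated (10 nM final) bla reporter in GeneBLAzer AR HEK 293 cells, 16 h at 37C, compounds titrated. IC50 and efficacy from Hill-equation fits of 405/460–530 nm FRET ratios.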

[3] = molecular target: Bile acid receptor (Homo sapiens) (UniProt Q96RI1); assay: qHTS assay for small molecule antagonists of farnesoid X receptor signaling (AID 588526; calls by dose curve; further: on the % scale 0 is the no-effect control and ±100 the full control effect)
Chain of Bile acid receptor (Homo sapiens) (Q96RI1 whole entry, looked up): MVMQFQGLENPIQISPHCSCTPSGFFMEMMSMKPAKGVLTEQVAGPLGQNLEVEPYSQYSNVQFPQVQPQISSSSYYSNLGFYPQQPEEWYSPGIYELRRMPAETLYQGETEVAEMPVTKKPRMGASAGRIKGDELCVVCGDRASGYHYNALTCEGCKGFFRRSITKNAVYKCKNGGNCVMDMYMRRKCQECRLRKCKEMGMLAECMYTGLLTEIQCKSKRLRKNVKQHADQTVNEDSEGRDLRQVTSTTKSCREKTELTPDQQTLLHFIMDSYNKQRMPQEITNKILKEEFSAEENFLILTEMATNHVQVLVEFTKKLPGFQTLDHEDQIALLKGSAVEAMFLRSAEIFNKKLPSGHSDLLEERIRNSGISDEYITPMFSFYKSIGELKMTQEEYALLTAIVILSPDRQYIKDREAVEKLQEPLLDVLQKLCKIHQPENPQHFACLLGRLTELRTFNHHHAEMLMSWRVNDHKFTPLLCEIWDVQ
Outline: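 Antagonist mode: titrated compounds tested against chenodeoxycholic acid stimulation (normalized to 50 uM CDCA and DMSO) in GeneBLAzer HEK293T cells for 16 h. Beta-lactamase read by CCF4 fluorescence; IC50 from Hill fits.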

[4] = molecular target: Bile acid receptor (Homo sapiens) (UniProt Q96RI1); assay: qHTS assay for small molecule agonists of farnesoid X receptor signaling (AID 588527; calls by dose curve;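 further: series mostly up to about 77 µM; 0% = vehicle basal and 100% = reference agonist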); details: HEK293T FXR-UAS-bla, beta-lactamase ratio, 16 h; activation: stronger effect = higher value
Outline: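 Quantitative HTS used FXR-UAS-bla HEK293T cells with 16 h compound incubation at 37 C. EC50 values came from concentration-response curves normalized to chenodeoxycholic acid.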

[5] = molecular target: Glucocorticoid receptor (Homo sapiens) (UniProt P04150); assay: qHTS assay for small molecule antagonists of glucocorticoid receptor signaling (AID 588533; active means well fitted inhibition curve with a large enough effect in the signal ratio, with a control signal flat, not every such curve was filed as active; the % refers to the signal ratio;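 further: cells stimulated with 2 nM dexamethasone as agonist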; further: potency means the concentration at half of the fitted maximal effect)
Chain of Glucocorticoid receptor (Homo sapiens) (P04150 whole entry, looked up): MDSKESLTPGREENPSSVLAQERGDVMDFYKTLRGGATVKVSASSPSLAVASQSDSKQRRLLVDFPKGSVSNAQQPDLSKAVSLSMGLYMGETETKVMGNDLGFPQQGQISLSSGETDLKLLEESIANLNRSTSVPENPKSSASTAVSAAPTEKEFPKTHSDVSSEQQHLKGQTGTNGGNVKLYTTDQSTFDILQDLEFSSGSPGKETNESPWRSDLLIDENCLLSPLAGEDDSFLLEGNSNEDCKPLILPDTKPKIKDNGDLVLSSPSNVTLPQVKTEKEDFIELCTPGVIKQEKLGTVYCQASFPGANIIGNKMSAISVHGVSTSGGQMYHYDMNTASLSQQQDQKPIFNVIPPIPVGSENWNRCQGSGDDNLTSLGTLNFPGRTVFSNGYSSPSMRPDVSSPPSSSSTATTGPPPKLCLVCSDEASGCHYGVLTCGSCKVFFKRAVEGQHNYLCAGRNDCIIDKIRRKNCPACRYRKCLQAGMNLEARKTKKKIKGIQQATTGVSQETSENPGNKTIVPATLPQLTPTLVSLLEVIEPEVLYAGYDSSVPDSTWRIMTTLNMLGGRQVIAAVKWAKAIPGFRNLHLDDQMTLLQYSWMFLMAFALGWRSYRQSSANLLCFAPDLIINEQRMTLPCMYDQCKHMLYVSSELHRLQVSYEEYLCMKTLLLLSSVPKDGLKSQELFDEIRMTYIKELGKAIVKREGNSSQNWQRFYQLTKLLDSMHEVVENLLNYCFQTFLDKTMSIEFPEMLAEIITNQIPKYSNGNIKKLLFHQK
Outline: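 Antagonist-mode qHTS: compound titrations added to GRE-bla HeLa cells, then dexamethasone 2 nM final; 18 h, 37 C. CCF4 FRET fluorescence normalized to dexamethasone and DMSO; IC50 from Hill fit.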

[6] = qHTS assay for small molecule antagonists of peroxisome proliferator-activated receptor delta signaling (AID 588535); details: HEK293T PPARd-UAS-bla, beta-lactamase FRET ratio, 18 h; 460 nm channel;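 further: cells co-treated with a PPAR-delta agonist as stimulator during compound exposure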
Outline: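 Fluorescence from CCF4-loaded GeneBLAzer PPAR-delta-UAS-bla HEK293T cells (2 hrs RT loading) quantified reporter inhibition after an 18 hr, 37 C compound exposure across a titration.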

[7] = molecular target: Peroxisome proliferator-activated receptor gamma (Homo sapiens) (UniProt P37231); assay: qHTS assay for small molecule antagonists of peroxisome proliferator-activated receptor gamma signaling (AID 588537; active means well fitted inhibition curve with a large enough effect in the signal ratio, with a control signal flat, not every such curve was filed as active; the % refers to the signal ratio;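 further: reporter cells co-stimulated with 50 nM rosiglitazone agonist during compound treatment; % of control where 0% means no effect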)
Chain of Peroxisome proliferator-activated receptor gamma (Homo sapiens) (P37231 whole entry, looked up): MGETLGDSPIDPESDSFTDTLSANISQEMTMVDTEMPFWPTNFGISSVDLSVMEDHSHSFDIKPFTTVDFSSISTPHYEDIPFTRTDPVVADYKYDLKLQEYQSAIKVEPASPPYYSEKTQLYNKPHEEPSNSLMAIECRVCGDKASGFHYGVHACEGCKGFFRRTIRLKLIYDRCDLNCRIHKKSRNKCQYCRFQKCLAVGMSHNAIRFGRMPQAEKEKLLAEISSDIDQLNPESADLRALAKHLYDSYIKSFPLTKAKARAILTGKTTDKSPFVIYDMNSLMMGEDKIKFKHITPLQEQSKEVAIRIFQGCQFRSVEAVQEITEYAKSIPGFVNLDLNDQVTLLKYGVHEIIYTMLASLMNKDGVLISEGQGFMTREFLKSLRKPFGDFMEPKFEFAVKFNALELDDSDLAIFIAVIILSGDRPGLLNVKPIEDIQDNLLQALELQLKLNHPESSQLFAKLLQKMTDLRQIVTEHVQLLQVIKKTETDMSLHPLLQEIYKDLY
Outline: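 Fluorescence at 460 and 530 nm (405 nm excitation) reported beta-lactamase cleavage of CCF4 after 2 h room-temperature loading. HEK293 reporter cells in 1% charcoal/dextran-treated FBS had received compound and rosiglitazone for 16 h.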

[8] = qHTS assay for small molecule agonists of retinoid X receptor alpha signaling (AID 588544); details: HEK293T RXRa-UAS-bla, beta-lactamase reporter, 18 h; 530 nm emission
[9] = molecular target: Thyroid hormone receptor beta (Homo sapiens) (UniProt P10828); assay: qHTS assay for small molecule antagonists of thyroid hormone receptor beta signaling (AID 588547; active means well fitted inhibition curve with a large enough effect in the signal ratio, with a control signal flat, not every such curve was filed as active; the % refers to the signal ratio;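 further: cells stimulated with 0.4 nM T3 agonist during compound exposure; series mostly up to about 77 µM; on the % scale 0 is the no-effect control and ±100 the full control effect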); details: TR-UAS-bla HEK293, beta-lactamase ratio, antagonist mode, 18 h
Chain of Thyroid hormone receptor beta (Homo sapiens) (P10828 whole entry, looked up): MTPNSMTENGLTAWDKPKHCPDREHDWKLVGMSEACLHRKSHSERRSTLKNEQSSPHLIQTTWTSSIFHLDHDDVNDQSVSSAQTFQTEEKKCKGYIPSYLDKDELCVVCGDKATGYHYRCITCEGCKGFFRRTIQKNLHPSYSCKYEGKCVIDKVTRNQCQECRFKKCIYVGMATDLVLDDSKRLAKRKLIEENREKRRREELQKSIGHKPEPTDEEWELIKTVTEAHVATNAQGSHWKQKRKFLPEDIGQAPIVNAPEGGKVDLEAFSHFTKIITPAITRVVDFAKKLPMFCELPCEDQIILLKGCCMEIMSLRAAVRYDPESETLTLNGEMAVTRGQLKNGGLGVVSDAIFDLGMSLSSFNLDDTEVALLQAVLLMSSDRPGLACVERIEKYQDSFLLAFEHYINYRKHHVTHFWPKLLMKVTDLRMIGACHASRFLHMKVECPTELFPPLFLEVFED
Outline: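 TR-UAS-bla GripTite HEK293 cells in 2% charcoal/dextran FBS medium; compounds 0.59 nM to 92 uM with T3 at 0.4nM final, 18 h at 37 C. Beta-lactamase read by CCF4 fluorescence (460/530 nm); Hill fits gave IC50 and efficacy.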

[10] = qHTS assay for small molecule activators of the human pregnane X receptor (PXR) signaling pathway (AID 720659); further: 0% is about no effect
[11] = qHTS assay for small molecule agonists of the antioxidant response element (ARE) signaling pathway (AID 651741; active means well fitted activation curve with a large enough effect in the signal ratio; the % refers to the signal ratio; further: potency means the concentration at half of the fitted maximal effect; on activation: % of control where 0% means no effect)
Outline: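 Stably integrated ARE-beta-lactamase reporter HepG2 cells; 16 h compound incubation, 37 C; LiveBLAzer FRET substrate 2 h at room temperature; fluorescence intensity.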

## COc1cc(OC)nc(NC(=O)NS(=O)(=O)c2cc(NC=O)ccc2C(=O)N(C)C)n1
[1]
  activation: 1.85% (inactive)
[2]
  Potency: inactive
[3]
  Potency: inactive
[4]
  activation: -1.24% (inactive)
[5]
  Potency: inactive
[6]
  max response: -27.4%
[7]
  Potency: inactive
[8]
  max response: -3.56%
[9]
  activity change % (negative = inhibition): -8.65% (inactive)
[10]
  outcome: inactive

## CCOP(=S)(OCC)SCSP(=S)(OCC)OCC
[5]
  Potency: inactive
[6]
  max response: 36.7%
[7]
  Potency: inactive

## Brc1ccc(Oc2ccccc2)cc1
[5]
  Potency: inactive
[6]
  max response: 2.82%
[7]
  Potency: inactive
[8]
  max response: -12.9%
[9]
  activity change % (negative = inhibition): -9.48% (inactive)
[10]
  outcome: inactive

## CNP(=O)(OC)Oc1ccc(C(C)(C)C)cc1Cl (centres undefined)
[6]
  max response: 45%
[8]
  max response: 10.3%
[11]
  Potency: 61.1 µM (active)

## CCCOc1nn(C(=O)NS(=O)(=O)c2ccccc2C(=O)OC)c(=O)n1C
[1]
  activation: 9.43% (inactive)
[2]
  Potency: inactive
[5]
  Potency: inactive
[6]
  max response: 41%
[7]
  Potency: inactive
[9]
  activity change % (negative = inhibition): 10.6% (inactive)
[11]
  Potency: inactive
[10]
  outcome: inactive

## CC(C)(C)C(O)/C(=C\c1ccc(Cl)cc1Cl)n1cncn1 (centres undefined)
[4]
  activation: 1.69% (inactive)
[5]
  Potency: 35.5 µM (active)
[9]
  activity change % (negative = inhibition): -35.6% (inactive)

## N#CN=C1SCCN1Cc1ccc(Cl)nc1
[6]
  max response: 8.04%
[7]
  Potency: inactive
[8]
  max response: 6.15%
[11]
  Potency: inactive

## CC1(C)CON(Cc2ccccc2Cl)C1=O
[6]
  max response: 23.3%
[7]
  Potency: inactive
[8]
  max response: 5.44%
[9]
  activity change % (negative = inhibition): 0.368% (inactive)
[11]
  Potency: inactive

## CCNc1nc(NC(C)C)nc(SC)n1
[1]
  activation: -1.4% (inactive)
[2]
  Potency: inactive
[6]
  max response: 5.95%
[7]
  Potency: inactive
[8]
  max response: -4.47%
[9]
  activity change % (negative = inhibition): 5.24% (inactive)
[11]
  Potency: inactive

## CC(C)OC(=O)C(O)(c1ccc(Br)cc1)c1ccc(Br)cc1
[4]
  activation: 5.65% (inactive)

## CC1(C)[C@H](C=C(Cl)Cl)[C@H]1C(=O)O[C@H](C#N)c1ccc(F)c(Oc2ccccc2)c1
[5]
  Potency: inactive
[6]
  max response: 27%
[7]
  Potency: inactive

## ClC1=C(Cl)[C@@]2(Cl)[C@H]3C[C@@H](Cl)[C@H](Cl)[C@H]3[C@@]1(Cl)C2(Cl)Cl
[1]
  activation: -0.104% (inactive)
[2]
  Potency: inactive
[4]
  activation: -1.23% (inactive)
[11]
  Potency: 24.3 µM (active)

## Cc1cc(Cl)ccc1O[C@H](C)C(=O)O
[7]
  Potency: inactive
[8]
  max response: -13.3%
[9]
  activity change % (negative = inhibition): 17.7% (inactive)
[10]
  outcome: inactive

## COc1ccc(/C(=C/C(=O)N2CCOCC2)c2ccc(Cl)cc2)cc1OC
[1]
  activation: -2.83% (inactive)
[2]
  Potency: inactive
[4]
  activation: -0.563% (inactive)
[5]
  Potency: inactive
[7]
  Potency: inactive
[8]
  max response: 28.2%

## Cn1c(-c2ccccc2)cc(-c2ccccc2)[n+]1C
[7]
  Potency: inactive
[8]
  max response: 12.1%

## CCCCOC(=O)[C@@H](C)Oc1ccc(Oc2ccc(C#N)cc2F)cc1
[5]
  Potency: inactive
[7]
  Potency: inactive
[8]
  max response: 10.2%
[9]
  activity change % (negative = inhibition): 0.16% (inactive)
[10]
  outcome: inactive

## CCCCNC(=O)OCC#CI
[4]
  activation: 1.93% (inactive)
[7]
  Potency: inactive
[10]
  outcome: inactive

## CO/N=C(/C(=O)OC)c1ccccc1COc1ccccc1C
[4]
  activation: -0.265% (inactive)
[9]
  activity change % (negative = inhibition): -29.5% (inactive)
[10]
  outcome: inactive

## Cc1nn(-c2cc(NS(C)(=O)=O)c(Cl)cc2Cl)c(=O)n1C(F)F
[1]
  activation: -3.3% (inactive)
[2]
  Potency: inactive
[6]
  max response: -1.23%
[7]
  Potency: inactive
[8]
  max response: 10.2%
[9]
  activity change % (negative = inhibition): -13.9% (inactive)
[11]
  Potency: inactive

## O=C(O)C(F)(F)C(F)(F)C(F)(F)C(F)(F)C(F)(F)C(F)(F)C(F)(F)C(F)(F)C(F)(F)F
[5]
  Potency: inactive
[6]
  max response: 7.25% and 27.2%
[7]
  Potency: inactive
[9]
  activity change % (negative = inhibition): -14.6% (inactive) and -11.9% (inactive)
[10]
  outcome: inactive

## CON(C)C(=O)Nc1ccc(Cl)c(Cl)c1
[5]
  Potency: inactive
[8]
  max response: -3.25%

## CCC(C)(C)c1cc(-n2nc3ccccc3n2)c(O)c(C(C)(C)CC)c1
[1]
  activation: 3.42% (inactive)
[2]
  Potency: inactive
[5]
  Potency: inactive
[6]
  max response: -9.56%
[8]
  max response: -3.41%
[11]
  Potency: 30.6 µM (active)
[10]
  outcome: inactive

## N#CC(CCc1ccc(Cl)cc1)(Cn1cncn1)c1ccccc1 (centres undefined)
[5]
  Potency: inactive
[11]
  Potency: 68.6 µM (active)

## CCC(C)Nc1c([N+](=O)[O-])cc(C(C)(C)C)cc1[N+](=O)[O-] (centres undefined)
[5]
  Potency: inactive
[6]
  max response: -21.7%
[7]
  Potency: inactive
[8]
  max response: -9.41%

## C=C(C)C(=O)OCC(CC)CCCC (centres undefined)
[5]
  Potency: inactive
[9]
  activity change % (negative = inhibition): 10.1% (inactive)
[10]
  outcome: inactive

## COC(=O)N(C(=O)N1COC2(C(=O)OC)Cc3cc(Cl)ccc3C2=N1)c1ccc(OC(F)(F)F)cc1 (centres undefined)
[6]
  max response: 21%

## CC1(C)C(C(=O)OC(C#N)c2cccc(Oc3ccccc3)c2)C1(C)C (centres undefined)
[4]
  activation: 5.5% (inactive)
[6]
  max response: 27.8%
[8]
  max response: -5.14%
[9]
  activity change % (negative = inhibition): 2.17% (inactive)

## CC1(C)CCC(Cc2ccc(Cl)cc2)C1(O)Cn1cncn1 (centres undefined)
[4]
  activation: 4.35% (inactive)
[7]
  Potency: inactive
[8]
  max response: 16.6%

## CCC[CH2][Sn](=[O])[CH2]CCC
[1]
  activation: 0.348% (inactive)
[2]
  Potency: inactive
[4]
  activation: -6.54% (inactive)
[5]
  Potency: inactive
[6]
  max response: 0.661%
[7]
  Potency: inactive
[9]
  activity change % (negative = inhibition): -7.82% (inactive)
[11]
  Potency: inactive
[10]
  outcome: inactive

## CN/C(=N\[N+](=O)[O-])NCc1cnc(Cl)s1
[7]
  Potency: inactive
[8]
  max response: -16.2%
[9]
  activity change % (negative = inhibition): -15.1% (inactive)
[10]
  outcome: inactive

## CC1=C(C(=O)Nc2ccccc2)S(=O)(=O)CCO1
[4]
  activation: -2.72% (inactive)
[11]
  Potency: 8.63 µM (active)
[10]
  outcome: inactive

## CCOP(=O)(OCC)OP(=O)(OCC)OCC
[1]
  activation: 5.85% (inactive)
[2]
  Potency: inactive
[3]
  Potency: inactive
[4]
  activation: 2.91% (inactive)
[6]
  max response: 14.8%
[7]
  Potency: inactive
[8]
  max response: -12.7%
[9]
  activity change % (negative = inhibition): 15.3% (inactive)
[11]
  Potency: inactive

## C[N+]1(C)CCCCC1
[1]
  activation: 4.04% (inactive)
[2]
  Potency: inactive
[6]
  max response: -14.2%
[7]
  Potency: inactive
[8]
  max response: -8.78%
[9]
  activity change % (negative = inhibition): 2.54% (inactive)
[10]
  outcome: inactive

## ClC1=C(Cl)C2(Cl)C3C4OC4C(Cl)C3C1(Cl)C2(Cl)Cl (centres undefined)
[5]
  Potency: inactive
[6]
  max response: -5.72%
[7]
  Potency: inactive
[9]
  activity change % (negative = inhibition): 16.3% (inactive)
